Experimental data taken from the supplement of paper PMC4206461.
A number with no mark means an inactive call.

Key:
[1] = system: Pseudomonas aeruginosa PA14 dppA1-A5 penta mutant + pBBR5.DppA1 (PA14_58350); experiment: respiration area under curve with compound as sole nitrogen source, 24 h (OmniLog AUC (arbitrary units)); higher = more respiration / better utilisation as nitrogen source, active = 2000 or more
Experimental: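 Biolog Phenotype MicroArray plates PM6-PM8: each di/tripeptide is the sole nitrogen source. Tetrazolium reduction was read in the OmniLog for 24 h at 37°C and summarised as area under the respiration curve (arbitrary units). Values below 2000 count as no respiration. Strain is the SBP penta mutant complemented with DppA1 on a plasmid under its native promoter. Lys/His/Cys peptides are excluded.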

[2] = system: Pseudomonas aeruginosa PA14 wild type; experiment: as above
Experimental: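 Biolog Phenotype MicroArray plates PM6-PM8: each di/tripeptide is the sole nitrogen source (IF-0 medium with succinate/ferric citrate and dye mix A). Tetrazolium reduction was read in the OmniLog every 15 min for 24 h at 37°C and summarised as area under the respiration curve (arbitrary units). The paper counts values below 2000 as no respiration and above 8000 as solid respiration. Replicate datasets are averaged.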

[3] = system: Pseudomonas aeruginosa PA14 dppBCDF deletion mutant; experiment: respiration area under curve with compound as sole nitrogen source, 24 h (OmniLog AUC (arbitrary units)); higher = more respiration / better utilisation as nitrogen source, active = 2000 or more; extreme values may be limits of the assay
Experimental: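 Biolog Phenotype MicroArray plates PM6-PM8: each di/tripeptide is the sole nitrogen source. Tetrazolium reduction was read in the OmniLog every 15 min for 24 h at 37°C and summarised as area under the respiration curve (arbitrary units). Values below 2000 count as no respiration. Strain is the dipeptide ABC transporter deletion mutant.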

## CC(C)CC(N)C(=O)NC(CC(=O)O)C(=O)O (stereo not drawn) (plate: PM6)
[1]
  respiration area under curve: 4660 (active)
[2]
  respiration area under curve: 7510 (active)
[3]
  respiration area under curve: 735

## N[C@@H](Cc1ccccc1)C(=O)NCC(=O)O (plate: PM7)
[1]
  respiration area under curve: 6420 (active)
[3]
  respiration area under curve: 872

## CC[C@H](C)[C@H](N)C(=O)N[C@@H](C)C(=O)O (plate: PM6)
[1]
  respiration area under curve: 2520 (active)
[3]
  respiration area under curve: 88.8

## CC(C)C[C@H](N)C(=O)N[C@@H](C)C(=O)O (plate: PM6)
[1]
  respiration area under curve: 7500 (active)
[3]
  respiration area under curve: 7270 (active)

## CSCCC(NC(=O)C(N)C(C)C)C(=O)O (stereo not drawn) (plate: PM8)
[1]
  respiration area under curve: 2570 (active)
[3]
  respiration area under curve: 397

## C[C@H](NC(=O)CCN)C(=O)O (plate: PM8)
[1]
  respiration area under curve: 4280 (active)
[2]
  respiration area under curve: 6440 (active)
[3]
  respiration area under curve: 0

## CSCC[C@H](NC(=O)[C@H](C)N)C(=O)O (plate: PM8)
[1]
  respiration area under curve: 6710 (active)
[2]
  respiration area under curve: 6360 (active)
[3]
  respiration area under curve: 2300 (active)

## CC[C@H](C)[C@H](N)C(=O)N[C@@H](CCCN=C(N)N)C(=O)O (plate: PM6)
[1]
  respiration area under curve: 7890 (active)
[3]
  respiration area under curve: 8420 (active)

## CC(C)C[C@H](NC(=O)[C@@H](N)CCCN=C(N)N)C(=O)O (plate: PM6)
[1]
  respiration area under curve: 7900 (active)
[2]
  respiration area under curve: 9430 (active)
[3]
  respiration area under curve: 8090 (active)

## CC(C)[C@H](N)C(=O)N[C@@H](Cc1ccc(O)cc1)C(=O)N[C@H](C(=O)O)C(C)C (plate: PM8)
[1]
  respiration area under curve: 7350 (active)
[2]
  respiration area under curve: 8370 (active)
[3]
  respiration area under curve: 5710 (active)

## NC(=O)CC[C@H](NC(=O)[C@@H](N)Cc1ccc(O)cc1)C(=O)O (plate: PM7)
[1]
  respiration area under curve: 12100 (active)
[3]
  respiration area under curve: 10600 (active)

## CC[C@H](C)[C@H](N)C(=O)N[C@@H](CCC(N)=O)C(=O)O (plate: PM6)
[1]
  respiration area under curve: 5000 (active)
[3]
  respiration area under curve: 873

## CSCC[C@H](N)C(=O)N1CCC[C@H]1C(=O)O (plate: PM7)
[1]
  respiration area under curve: 8590 (active)
[3]
  respiration area under curve: 0

## CC(C)[C@H](N)C(=O)N[C@@H](Cc1ccccc1)C(=O)O (plate: PM8)
[1]
  respiration area under curve: 5560 (active)
[3]
  respiration area under curve: 3500 (active)

## NC(N)=NCCC[C@H](N)C(=O)N[C@@H](Cc1ccc(O)cc1)C(=O)O (plate: PM6)
[1]
  respiration area under curve: 8490 (active)
[2]
  respiration area under curve: 9840 (active)
[3]
  respiration area under curve: 8750 (active)

## CC(C)CC(N)C(=O)NC(Cc1c[nH]c2ccccc12)C(=O)O (stereo not drawn) (plate: PM7)
[1]
  respiration area under curve: 8370 (active)
[3]
  respiration area under curve: 7610 (active)

## CSCC[C@H](NC(=O)CN)C(=O)O (plate: PM6)
[1]
  respiration area under curve: 50.7
[3]
  respiration area under curve: 0

## N[C@@H](Cc1ccccc1)C(=O)N1CCC[C@H]1C(=O)O (plate: PM7)
[1]
  respiration area under curve: 3980 (active)
[2]
  respiration area under curve: 11400 (active)
[3]
  respiration area under curve: 1.5

## CSCCC(N)C(=O)NC(CCCN=C(N)N)C(=O)O (stereo not drawn) (plate: PM7)
[1]
  respiration area under curve: 13200 (active)
[3]
  respiration area under curve: 13000 (active)

## NC(=O)CC[C@H](N)C(=O)N[C@@H](CCC(=O)O)C(=O)O (plate: PM8)
[1]
  respiration area under curve: 7630 (active)
[3]
  respiration area under curve: 3750 (active)

## C[C@H](O)[C@@H](NC(=O)CN)C(=O)O (plate: PM8)
[1]
  respiration area under curve: 0
[3]
  respiration area under curve: 0

## NC(N)=NCCC[C@H](NC(=O)[C@@H](N)CCCN=C(N)N)C(=O)O (plate: PM6)
[1]
  respiration area under curve: 8780 (active)
[3]
  respiration area under curve: 9250 (active)

## N[C@@H](CCC(=O)O)C(=O)N[C@@H](Cc1c[nH]c2ccccc12)C(=O)O (plate: PM6)
[1]
  respiration area under curve: 1820
[2]
  respiration area under curve: 2740 (active)
[3]
  respiration area under curve: 728

## O=C(O)[C@@H]1CCCN1C(=O)[C@@H]1CCCN1 (plate: PM7)
[1]
  respiration area under curve: 8180 (active)
[3]
  respiration area under curve: 0

## N[C@@H](Cc1ccccc1)C(=O)N[C@@H](CC(=O)O)C(=O)O (plate: PM8)
[1]
  respiration area under curve: 2600 (active)
[2]
  respiration area under curve: 2860 (active)
[3]
  respiration area under curve: 0

## NCC(=O)N[C@@H](CO)C(=O)O (plate: PM6)
[1]
  respiration area under curve: 6080 (active)
[3]
  respiration area under curve: 2360 (active)

## CC[C@H](C)[C@H](N)C(=O)N[C@@H](Cc1ccc(O)cc1)C(=O)O (plate: PM6)
[1]
  respiration area under curve: 655
[3]
  respiration area under curve: 11

## CC(C)C[C@H](N)C(=O)N[C@@H](CO)C(=O)O (plate: PM7)
[1]
  respiration area under curve: 12700 (active)
[3]
  respiration area under curve: 11800 (active)

## N[C@@H](CC(=O)O)C(=O)NCC(=O)O (plate: PM8)
[1]
  respiration area under curve: 2620 (active)
[3]
  respiration area under curve: 0

## O=C(O)[C@@H]1C[C@@H](O)CN1C(=O)[C@@H]1CCCN1 (plate: PM7)
[1]
  respiration area under curve: 0
[3]
  respiration area under curve: 0

## N[C@@H](Cc1ccc(O)cc1)C(=O)N[C@@H](CCC(=O)O)C(=O)O (plate: PM7)
[1]
  respiration area under curve: 4690 (active)
[3]
  respiration area under curve: 277

## C[C@H](NC(=O)CNC(=O)CN)C(=O)O (plate: PM8)
[1]
  respiration area under curve: 4350 (active)
[3]
  respiration area under curve: 102
